Test results: PubChem BioAssay AID1159580 (chemical genetic matrix, 2015)
Screen size: about 5,500 compounds; about 2,000 (36%) were called active. Another 18% or so got no clear call; they are omitted. No stated cut-off is given here; in the data, active means normalized growth mostly below about 0.91 (no sharp cut-off); inconclusive means no clear call, values can overlap the other calls; inactive means mostly above about 0.92. The list shows a part of the results.

Assay: chemical genetic growth profiling, strain panel (AID 1159580);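 further: tested at 20 µM; growth read once vehicle control cultures reached saturation at 30 °C; 1 = growth at the plate median or of vehicle wells; lower values mean less growth of the strain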
Settings: growth OD

Measured: normalized growth

CC1(C)C[C@@H]2C(=O)CC[C@H]3O[C@]3(C)CC[C@H]21
inactive: S. cerevisiae deletion strains, locus YJR075W, strain HOC1, active compounds read low 1.01 | S. cerevisiae deletion strains, locus YKL009W, strain mrt4, active compounds read low 0.985 | S. cerevisiae deletion strains, locus YKL068W, active compounds read low 0.997 | S. cerevisiae deletion strains, locus YKL085W, strain MDH1 (second series), active compounds read low 0.996 | S. cerevisiae deletion strains, locus YKL085W, strain MDH1, active compounds read low 0.996 | S. cerevisiae deletion strains, locus YKL160W, strain elf1, active compounds read low 1.01 | S. cerevisiae deletion strains, locus YKL190W, strain CNB1, active compounds read low 1.01 | S. cerevisiae deletion strains, locus YKR001C, strain vps1, active compounds read low 0.994 | S. cerevisiae deletion strains, locus YKR026C, strain gcn3, active compounds read low 1.02 | S. cerevisiae deletion strains, locus YKR091W, strain srl3, active compounds read low 1.01 | S. cerevisiae deletion strains, locus YLL001W, strain dnm1, active compounds read low 0.985 | S. cerevisiae deletion strains, locus YLL026W, active compounds read low 1.01 | S. cerevisiae deletion strains, locus YLL041C, strain sdh2, active compounds read low 1.01 | S. cerevisiae deletion strains, locus YLR027C, strain aat2, active compounds read low 1.03 | S. cerevisiae deletion strains, locus YLR039C, strain RIC1, active compounds read low 1.07 | S. cerevisiae deletion strains, locus YLR058C, strain SHM2, active compounds read low 1.01 | S. cerevisiae deletion strains, locus YLR102C, strain apc9, active compounds read low 0.991 | S. cerevisiae deletion strains, locus YLR113W, strain HOG1, active compounds read low 0.951 | S. cerevisiae deletion strains, locus YLR221C, strain rsa3, active compounds read low 1.04 | S. cerevisiae deletion strains, locus YLR258W, strain gsy2, active compounds read low 0.995 | S. cerevisiae deletion strains, locus YLR262C, strain YPT6 (second series), active compounds read low 1.05 | S. cerevisiae deletion strains, locus YLR262C, strain YPT6, active compounds read low 1.06 | S. cerevisiae deletion strains, locus YLR268W, strain sec22, active compounds read low 0.992 | S. cerevisiae deletion strains, locus YLR320W, strain mms22, active compounds read low 1.04 | S. cerevisiae deletion strains, locus YLR330W, strain CHS5, active compounds read low 1.01 | S. cerevisiae deletion strains, locus YLR342W, strain FKS1 (second series), active compounds read low 0.987 | S. cerevisiae deletion strains, locus YLR342W, strain FKS1, active compounds read low 1.01 | S. cerevisiae deletion strains, locus YLR357W, strain rsc2, active compounds read low 1 | S. cerevisiae deletion strains, locus YLR370C, strain arc18, active compounds read low 1.01 | S. cerevisiae deletion strains, locus YLR371W, strain rom2, active compounds read low 0.998 | S. cerevisiae deletion strains, locus YLR384C, strain iki3, active compounds read low 1.03 | S. cerevisiae deletion strains, locus YLR418C, strain cdc73, active compounds read low 1.01 | S. cerevisiae deletion strains, locus YML016C, strain PPZ1, active compounds read low 1 | S. cerevisiae deletion strains, locus YML032C, strain rad52, active compounds read low 0.983 | S. cerevisiae deletion strains, locus YML120C, strain ndi1, active compounds read low 0.999 | S. cerevisiae deletion strains, locus YML124C, strain tub3, active compounds read low 0.995 | S. cerevisiae deletion strains, locus YMR058W, strain fet3, active compounds read low 1.03 | S. cerevisiae deletion strains, locus YMR078C, strain ctf18, active compounds read low 0.989 | S. cerevisiae deletion strains, locus YMR125W, strain sto1, active compounds read low 1.01 | S. cerevisiae deletion strains, locus YMR129W, active compounds read low 1.01 | S. cerevisiae deletion strains, locus YMR205C, strain PFK2, active compounds read low 1 | S. cerevisiae deletion strains, locus YMR223W, strain ubp8, active compounds read low 0.991 | S. cerevisiae deletion strains, locus YMR231W, strain pep5, active compounds read low 1.02 | S. cerevisiae deletion strains, locus YMR263W, strain SAP30, active compounds read low 1.02 | S. cerevisiae deletion strains, locus YMR307W, strain GAS1, active compounds read low 1.01 | S. cerevisiae deletion strains, locus YNL067W, strain RPL9B, active compounds read low 1.01 | S. cerevisiae deletion strains, locus YNL071W, strain lat1, active compounds read low 1.01 | S. cerevisiae deletion strains, locus YNL128W, strain TEP1, active compounds read low 1.02 | S. cerevisiae deletion strains, locus YNL153C, strain GIM3, active compounds read low 1.02 | S. cerevisiae deletion strains, locus YNL183C, strain NPR1, active compounds read low 0.905 | S. cerevisiae deletion strains, locus YNL209W, strain ssb2, active compounds read low 1.01 | S. cerevisiae deletion strains, locus YNL233W, strain BNI4, active compounds read low 1.02 | S. cerevisiae deletion strains, locus YNL248C, strain rpa49, active compounds read low 1.04 | S. cerevisiae deletion strains, locus YNL250W, strain rad50, active compounds read low 0.998 | S. cerevisiae deletion strains, locus YNL271C, strain bni1, active compounds read low 0.997 | S. cerevisiae deletion strains, locus YNL298W, strain CLA4, active compounds read low 0.996 | S. cerevisiae deletion strains, locus YNL307C, strain MCK1, active compounds read low 0.99 | S. cerevisiae deletion strains, locus YNL322C, strain KRE1 (second series), active compounds read low 1 | S. cerevisiae deletion strains, locus YNL322C, strain KRE1, active compounds read low 1.01 | S. cerevisiae deletion strains, locus YNR049C, strain mso1, active compounds read low 1.02 | S. cerevisiae deletion strains, locus YNR052C, strain pop2, active compounds read low 0.999 | S. cerevisiae deletion strains, locus YOL006C, strain TOP1, active compounds read low 1.07 | S. cerevisiae deletion strains, locus YOL012C, strain htz1 1.57 | S. cerevisiae deletion strains, locus YOL147C, strain pex11, active compounds read low 0.997 | S. cerevisiae deletion strains, locus YOR001W, strain rrp6, active compounds read low 1.02 | S. cerevisiae deletion strains, locus YOR061W, strain CKA2, active compounds read low 1.01 | S. cerevisiae deletion strains, locus YOR069W, strain VPS5, active compounds read low 1 | S. cerevisiae deletion strains, locus YOR070C, strain gyp1, active compounds read low 1.02 | S. cerevisiae deletion strains, locus YOR080W, strain dia2, active compounds read low 1.03 | S. cerevisiae deletion strains, locus YOR083W, strain WHI5, active compounds read low 1.01 | S. cerevisiae deletion strains, locus YOR106W, strain vam3, active compounds read low 0.995 | S. cerevisiae deletion strains, locus YOR136W, strain idh2, active compounds read low 0.996 | S. cerevisiae deletion strains, locus YOR144C, strain elg1, active compounds read low 0.995 | S. cerevisiae deletion strains, locus YOR184W, strain ser1, active compounds read low 0.962 | S. cerevisiae deletion strains, locus YOR231W, strain MKK1, active compounds read low 0.947 | S. cerevisiae deletion strains, locus YOR265W, strain rbl2, active compounds read low 1.03 | S. cerevisiae deletion strains, locus YOR270C, strain vph1, active compounds read low 1.07 | S. cerevisiae deletion strains, locus YOR290C, strain snf2, active compounds read low 0.995 | S. cerevisiae deletion strains, locus YOR316C, strain cot1, active compounds read low 0.992 | S. cerevisiae deletion strains, locus YPL051W, strain arl3, active compounds read low 1 | S. cerevisiae deletion strains, locus YPL055C, strain LGE1, active compounds read low 1.04 | S. cerevisiae deletion strains, locus YPL078C, strain atp4, active compounds read low 0.992 | S. cerevisiae deletion strains, locus YPL106C, strain sse1, active compounds read low 0.984 | S. cerevisiae deletion strains, locus YPL240C, strain hsp82, active compounds read low 1.02 | S. cerevisiae deletion strains, locus YPL241C, strain CIN2, active compounds read low 1.01 | S. cerevisiae deletion strains, locus YPL256C, strain CLN2, active compounds read low 0.983 | S. cerevisiae deletion strains, locus YPR119W, strain clb2, active compounds read low 0.992 | S. cerevisiae deletion strains, locus YPR141C, strain kar3, active compounds read low 0.991 | S. cerevisiae deletion strains, locus YPR163C, strain tif3, active compounds read low 0.998 | S. cerevisiae deletion strains, locus YPR167C, strain met16, active compounds read low 0.995 | S. cerevisiae deletion strains, strain wtn01, active compounds read low 0.989 | S. cerevisiae strains, strain wild type, active compounds read low 1.01
